# Chronic BCR inh – qHTS Assay to Find Inhibitors of Chronic Active B-Cell Receptor Signaling; Potency, µM (series often up to 46.1 µM), most hits filed as inhibitors; 0.05% of 340,000 active; ABC-DLBCL IkBa-CBG/CBR reporter, luminescence ratio, 4 h; active means well fitted inhibition curve with a large enough effect in the signal ratio, with a control signal flat, not every such curve was filed as active; inconclusive means small, poorly fitted or top-dose-only effect, or effect the other way, or a change in a side signal; the % refers to the signal ratio
#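 Cell line TMD8 (human ABC DLBCL), stably expressing tet-inducible CBG68-IkBa fusion and CBR; IMDM/0.5% FBS; cpd up to 46 uM; dox induction, 4 h, 37C/5% CO2; dual luminescence; green/red ratio; MG132 control.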
# DT40 TDP1 no CPT – qHTS for Inhibitors of human tyrosyl-DNA phosphodiesterase 1 (TDP1): qHTS in cells in absence of CPT | Potency, µM (series often up to 46.2 µM), usual class: inhibitors | 15% of 420,000 active | DT40 Tdp1-/- hTDP1 cells, no CPT, ATP luminescence, 48 h; further: nearly all actives have a fitted effect of over 55% in size
#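 Seeded 400 DT40-hTDP1 cells/well (vehicle DMSO, no 20 nM CPT); pinned compounds; ≥48 hr at 37 °C; CellTiter-Glo luminescence as viability measure.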
# IL-1B inflam inh – qHTS for Inhibitors of Inflammasome Signaling: IL-1-beta AlphaLISA Primary Screen | 4.7% of 360,000 active | activity change, % at 57.5 µM | THP-1 LPS/ATP IL-1B secretion, AlphaLISA, 16 h; stronger effect = lower value; in the data active means activity change below about -50%; inconclusive means mostly about -30% to -49%
#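 Secreted IL-1B measured by AlphaLISA bead assay after 16 h compound exposure of THP-1 cells; compounds (final up to 57.5 uM) added 1 h before LPS (250 ng/mL) and ATP (1.25 mM) stimulation; lower signal means less secretion.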
# MCF10A rerep – A quantitative high throughput screen for small molecules that induce DNA re-replication in MCF 10a normal breast cells; MCF 10A DNA re-replication, Hoechst nuclear intensity, 48 h; Potency, µM (titrated, usually from 46.1 µM), actives largely listed as activators; 2.9% of 350,000 active; AID 624296, 2012; further: nearly all actives have a fitted effect of over 50% in size
# SW480 rereplic – A quantitative high throughput screen for small molecules that induce DNA re-replication in SW480 colon adenocarcinoma cells; SW480 DNA re-replication, Hoechst DNA content imaging, 48 h; Potency, µM (series often up to 46.1 µM), hits mostly activators; 1.8% of 340,000 active; further: nearly all actives have a fitted effect of over 55% in size
#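 Quantitative HTS format with DMSO vehicle controls; 48 hr drug incubation at 37 C, then 40 min Hoechst staining and scanning imager measurement at 405 nm excitation.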
# DT40 TDP1 CPT – qHTS for Inhibitors of human tyrosyl-DNA phosphodiesterase 1 (TDP1): qHTS in cells in presence of CPT; chicken DT40 Tdp1-/-;hTDP1 cells + 20 nM CPT, ATP luminescence, 48 h; Potency, µM (doses to about 46.2 µM), most hits filed as inhibitors; 12% of 420,000 active; further: nearly all actives have a fitted effect of over 55% in size
#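 Chicken DT40 Tdp1-/- cells complemented with human TDP1, 400 cells/well, exposed to compounds plus 20 nM camptothecin for at least 48 h at 37 C; viability read as ATP content by CellTiter-Glo luminescence.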
# Hits are given with their value; . = inactive; ? = inconclusive; / = not tested or not shown; [ ] = remark or other dose. In the library only some 19% were active in any assay of this set; here they are far more common. Unless noted, the call rests on the fitted dose curve; in most records, active means well fitted curve in the direction sought with a large enough effect; inconclusive means small, poorly fitted or top-dose-only effect, or another doubt; inactive means no such curve, though single readings can be large; an effect the other way counts as inactive or inconclusive.
SMILES,Chronic BCR inh,DT40 TDP1 no CPT,IL-1B inflam inh,MCF10A rerep,SW480 rereplic,DT40 TDP1 CPT
Oc1ccc(/C=N/N2CCN(C3c4ccccc4-c4ccccc43)CC2)cc1O,?,10.3µM,?,.,.,8.2µM
CCOC1=C2[C@H](c3ccc(CC)cc3)N(S(=O)(=O)c3ccc(C)cc3)C[C@H]2C(C#N)(C#N)C(C#N)(C#N)C1,/,3.26µM,-75.7,/,/,3.66µM
Cc1cc(C)cc(N(CCC(=O)O)S(=O)(=O)c2ccc3ccccc3c2)c1,.,.,.,8.2µM,?,.
CCN(C(=O)CSc1cc(C)c2cccc(C)c2n1)C1CCS(=O)(=O)C1 (stereo not drawn),.,?,.,.,?,.
COc1ccccc1NC(=O)c1sc2nc(C)cc(C)c2c1N,/,.,.,.,.,.
Cc1ccc2nc(-c3cccc(SC4CCCCC4)c3)c(NCc3ccccc3)n2c1,.,18µM,.,18µM,?,26µM
CCC(C)Nc1ccc(NC(C)CC)cc1 (stereo not drawn),?,.,?,2.6µM,.,4.1µM
COc1cc2oc(=O)cc(CN3CCN(C(C)=O)CC3)c2cc1Cl,/,.,.,/,/,.
COc1cc(CNCCc2ccccc2F)ccc1OCc1ccc(Cl)nc1,.,23µM,.,.,.[9.22 µM],15µM
CCOC(=O)c1ccc(N2C(=O)c3[nH]nc(-c4ccc(C)cc4)c3C2c2cccs2)cc1 (stereo not drawn),/,16µM,/,/,/,16µM
COc1ccc(NC(=S)NC2CCCCC2)cn1,?,.,.,.,.,.
Clc1ccc(C2=NNC(=NCC3CCCO3)SC2)cc1 (stereo not drawn),?,.,?,.,.,.
Fc1ccc(-c2csc(Nc3ccccn3)n2)cc1,?,?,.,.,?,16.4µM
Cc1cc(C)cc(OCCn2nnc3ccccc32)c1,.,.,.,.,.,.
Cc1ccc2nc(C3CCCCC3)c(Cc3cccc(F)c3)n2c1,/,?,.,/,/,?
O=C(c1ccc(N2CCOCC2)c([N+](=O)[O-])c1)N1CCN(c2ccccc2)CC1,/,?,.,.,.,?
CN(C)C(CNC(=O)c1cc(S(=O)(=O)N(C)c2ccc(F)cc2)ccc1Cl)c1cccs1 (stereo not drawn),/,5.8µM,.,.,.,5.8µM
O=[N+]([O-])c1ccc(-c2nnc(-c3ccccc3)c(NCCCO)n2)cc1,?,16.4µM,.,.,.,20.6µM
CCc1sc(C(=O)Nc2nccs2)cc1C,?,?,?,.,.,?
O=P1(O)CC2=C(CC=CC2)C1,/,.,.,/,/,.
CCC(=O)O[C@@H]1[C@H](C)O[C@H](O[C@H]2[C@@H](N(C)C)[C@H](O)[C@@H](O[C@@H]3[C@@H](CC=O)C[C@@H](C)[C@@H](O)/C=C\C=C/C[C@@H](C)OC(=O)C[C@@H](OC(=O)CC)[C@H]3OC)O[C@H]2C)C[C@]1(C)O,/,/,/,.,.,/
Cn1c(-c2ccccc2)c(C#Cc2ccc(N)cc2)c2ccccc21,.,.,.,12µM,9.2µM,?
COC(=O)c1ccccc1NC(=O)Cn1c(-c2nonc2N)nc2ccccc21,?,0.708µM,.,0.159µM,0.316µM,0.794µM
CC(=O)c1ccc(-c2cnc3c(NC=O)cc(-c4ccc(N5CCN(C)CC5)cc4)cn23)cc1,/,21µM,.,/,/,?
CN(C)c1nc2c(N)ncnc2n1[C@H]1O[C@@H](CO)[C@H](O)[C@@H]1O,.,.,.,.,.,.
SMILES,Chronic BCR inh,DT40 TDP1 no CPT,IL-1B inflam inh,MCF10A rerep,SW480 rereplic,DT40 TDP1 CPT
O=C1OC2C(O)COC23OC(O)CCC13O (stereo not drawn),/,.,.,/,/,.
Cc1ccnn1-c1ccc(C(=O)N2CCCN(S(=O)(=O)c3ccc(F)cc3)CC2)cc1,.,.,.,.,.,.
COCCn1c(N)c(S(=O)(=O)c2cccs2)c2nc3ccccc3nc21,?,.,.,23µM,.,.
CCCCSCCCNC(=O)Nc1ccc(CC)cc1,?,.,-75,.,.,.
CCOc1ccc(NC(=O)CCC(=O)NNC(=O)COc2ccccc2C)cc1,.,.,.,.,.,.
O=C1CC(C(=O)N2CCc3ccccc32)CN1c1ccccc1 (stereo not drawn),.,.,.,.,.,.
COc1ccc(C(=O)c2oc3ccc(OC)cc3c2N)cc1,.,16µM,?,26µM,.,?
O=C(Nc1ccccc1C(=O)NCc1ccco1)Nc1cccc2ccccc12,?,12µM,?,?,.,21µM
CCc1nc2ccc(C(=O)NCCCN3CCCC3=O)cn2c1N(C)Cc1ccc(OC)cc1,/,?,.,/,/,16µM
COc1ccc(Nc2nc3c(S(=O)(=O)c4ccccc4)nnn3c3ccsc23)cc1OC,/,.,/,/,/,.
S=C(NN=C(c1ccccc1)c1ccccn1)N(Cc1ccccn1)Cc1ccccn1,/,0.15µM,-58,?,?,0.15µM
C=CCOC(=O)c1[nH]c2c(c1C)C(=O)CC(c1ccco1)C2 (stereo not drawn),?,0.0065µM,.,?,0.184µM,0.0206µM
COc1ccccc1NNC(=O)C(O)(c1ccccc1OC)c1ccccc1OC,?,23µM,.,.,.,18µM
CN(CCOc1ccccc1)CC(=O)Nc1cc([N+](=O)[O-])ccc1Cl,.,?,.,?,.,.
Cc1[nH][nH]c(=O)c1N=Nc1ccc(Br)c(Cl)c1,/,23µM,.,.,.,?
CN1CCN(c2ccccc2NC(=O)Cn2ncc3c([nH]c4ccccc43)c2=O)CC1,.,.,.,.,?,?
O=C(CSc1nc(C2CC2)nc2ccccc12)N1CCc2ccccc21,/,.,.,?,.,.
O=C(NN=C1CCCC1)c1ccccc1OCc1ccc(Cl)cc1,?,?,.,.,.,.
c1coc(Cn2c(SCc3nc4ccccc4[nH]3)nnc2-c2cnccn2)c1,.,23µM,.,.,.,?
Oc1ccc2ccccc2c1CN1CCN(c2ccccc2)CC1,.,.,.,.,.,.
CCc1ccc(C2C(C#N)=C(N)Oc3cc(N)ccc32)cc1 (stereo not drawn),.,?,.,?,?,?
COC(=O)[C@@]12C[C@@H](CC(=O)NCC3CCCCC3)C(=O)N(Cc3cccc4ccccc34)C1=CCC(C)(C)C2,/,16.4µM,.,/,/,20.6µM

# From PubChem
